Measurements: PubChem BioAssay
Entries with a potency or affinity are not part of this list. Active and inactive are the calls of the source.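 The calls were made as follows: active = fitted dose curve reaches 40% lysis signal rise at or below the highest valid concentration tested for that sample; inconclusive = flat fit between 30% and 70%, or poor curve fit; inactive = signal falls, stays flat within 30%, or no crossing.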

Assay: inducers of Cryptococcus neoformans cell lysis, dose response, AK release luminescence, cherry-picks (AID 687000);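 also: luminescent detection of adenylate kinase leaking from lysed yeast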
Details: C. neoformans lysis, adenylate kinase release luminescence, 4 h, 100% = twice the neutral-control signal; series mostly up to 15 µM

outcome, inactive:
CN1C(=O)c2cc(NC(=O)Nc3ccc(Cl)cc3)ccc2OC[C@H]2O[C@@H](CC(=O)NCCN3CCCCC3)CC[C@@H]21
CC(C)NC(=O)Nc1ccc2c(c1)C(=O)N([C@@H](C)CO)C[C@H](C)[C@@H](CN(C)Cc1ccc3c(c1)OCO3)OCCCC[C@@H](C)O2
CC1CCCCN1C(=O)CSc1nc(C2CC2)nc2c1cnn2-c1ccccc1 (stereo not given)
COc1cccc(S(=O)(=O)N2C[C@@H](O)COC[C@H]3O[C@H](CC(=O)Nc4ccccc4)CC[C@@H]32)c1
COc1ccc(N(CC(=O)NCCSCc2ccc(C)cc2)S(=O)(=O)c2ccccc2)cc1
C[C@@H]1CN([C@@H](C)CO)S(=O)(=O)c2ccc(C#CC3CC3)cc2O[C@H]1CN(C)CC1CCOCC1
C[C@@H](NC(=O)C[C@@H]1CC[C@@H]2[C@H](COC[C@H](O)CN2Cc2cc(F)ccc2F)O1)c1ccccc1
COc1cc(C(=O)Oc2ccccc2N)cc(OC)c1OC
CCCN1CCCC[C@H]1C(=O)Nc1c(C)cccc1C
Cc1noc(C)c1NC(=O)Nc1ccc2c(c1)C(=O)N(C)[C@@H]1CC[C@H](CC(=O)N[C@H]3CCN(Cc4ccccc4)C3)O[C@@H]1CO2
COc1ccccc1CN1CC[C@H]2[C@H](CO)Nc3ccc(C#Cc4ccccc4)cc3[C@H]21
C[C@@H]1CN([C@@H](C)CO)C(=O)c2cc(NS(=O)(=O)c3ccc(F)cc3)ccc2O[C@@H](C)CCCCO[C@H]1CN(C)S(=O)(=O)c1ccc(F)cc1
C[C@@H]1CN([C@@H](C)CO)C(=O)c2cc(NC(=O)Nc3cccc4ccccc34)ccc2O[C@@H]1CN(C)C(=O)Nc1ccccc1
CC(C)NC(=O)Nc1ccc2c(c1)CC(=O)N([C@H](C)CO)C[C@H](C)[C@H](CN(C)S(=O)(=O)c1ccc(Cl)cc1)O2
CC(C)(C)c1ccc(OCC(=O)NC(c2ccccc2)c2ccccc2)cc1
CN1C(=O)c2cc(NC(=O)NC3CCCC3)ccc2OC[C@H]2O[C@@H](CC(=O)NC3CCC3)CC[C@@H]21
C[C@@H]1CN([C@H](C)CO)S(=O)(=O)c2ccc(C#Cc3ccc(F)cc3)cc2O[C@H]1CN(C)C(=O)NC1CCCC1
C[C@@H]1CCCCO[C@H](CN(C)Cc2ccc3c(c2)OCO3)[C@H](C)CN([C@H](C)CO)C(=O)c2cc(NC(=O)Nc3cccc4ccccc34)ccc2O1
C[C@@H]1CN([C@@H](C)CO)S(=O)(=O)c2ccc(C#Cc3ccccn3)cc2O[C@H]1CN(C)Cc1ccccc1
CO[C@H]1CN(C)C(=O)c2cc(NS(=O)(=O)CC(F)(F)F)ccc2OC[C@@H](C)N(Cc2cccnc2)C[C@@H]1C
O=C(CN1CCOCC1)N1CC[C@@H]2[C@@H](CO)Nc3ccc(-c4ccccc4F)cc3[C@@H]21
COc1ccccc1C(=O)Nc1ccc2c(c1)C(=O)N(C)C[C@H](OC)[C@@H](C)CN(CC1CC1)[C@@H](C)CO2
O=C(Nc1ccccc1)N1CCCCN2[C@H](CO)[C@@H](c3ccc(C#CC4CC4)cc3)[C@@H]2C1
COc1ccc(C#Cc2ccc3c(c2)O[C@@H](CN(C)C(C)=O)[C@@H](C)CN([C@H](C)CO)S3(=O)=O)cc1
COc1ccc(C(=O)NC(=S)Nc2cccc(Cl)c2N2CCOCC2)cc1[N+](=O)[O-]
N#Cc1ccc(-c2ccc3c(c2)[C@H]2[C@H](CCN2C(=O)Cc2ccccc2)[C@@H](CO)N3)cc1
Cc1ccccc1CN(C)C[C@H]1OCc2cn(nn2)CCCC(=O)N([C@@H](C)CO)C[C@H]1C
CCCC#Cc1ccc2c(c1)O[C@H](CN(C)CCC)[C@H](C)CN([C@@H](C)CO)S2(=O)=O
C[C@@H]1CN([C@H](C)CO)C(=O)c2c(c3ccccc3n2C)-c2ccccc2CO[C@H]1CN(C)S(=O)(=O)c1ccc(Cl)cc1
CCNC(=O)Nc1ccc2c(c1)C(=O)N(C)[C@H]1CC[C@H](CC(=O)Nc3ccccc3F)O[C@@H]1CO2
C[C@@H]1CN([C@@H](C)CO)C(=O)c2cccc(NS(C)(=O)=O)c2O[C@@H]1CN(C)C(=O)Nc1ccc2c(c1)OCO2
CCOc1ccc(C(=O)NC(=S)Nc2ccccc2N2CCC(C)CC2)cc1[N+](=O)[O-]
CO[C@@H](CN(C)Cc1cc(F)ccc1F)[C@@H](C)CN([C@H](C)CO)S(=O)(=O)c1ccc(F)cc1
C[C@H](CO)N1C[C@H](C)[C@@H](CN(C)Cc2ccncc2)Oc2ccc(NC(=O)CCC(F)(F)F)cc2C1=O
C[C@@H]1CN([C@@H](C)CO)C(=O)Cc2cc(NC(=O)Nc3cccc4ccccc34)ccc2O[C@@H]1CN(C)S(=O)(=O)c1cccs1
CC=Cc1ccc2n(c1=O)C[C@H]1[C@H](CO)[C@@H](C(=O)N3CCc4ccccc4C3)N(C(=O)C3CC3)[C@@H]21 (mixture of isomers)
COc1cccc(S(=O)(=O)Nc2ccc3c(c2)OC[C@H](C)NC[C@@H](C)[C@H](OC)CN(C)C3=O)c1
COCCNC(=O)C[C@H]1C=C[C@@H](NS(=O)(=O)c2ccc(C)cc2)[C@H](CO)O1
C[C@H]1CN([C@@H](C)CO)C(=O)Cc2cc(NC(=O)CCCCCC(=O)Nc3ccccc3N)ccc2O[C@H]1CN(C)Cc1ccc2c(c1)OCO2
C[C@@H]1CN([C@@H](C)CO)C(=O)CCCn2nncc2CO[C@@H]1CN(C)Cc1cccc(C(F)(F)F)c1
